From PubChem BioAssay (Tox21) come the findings set out here.

“And” between values parts separate entries of the source, which are not always exact repeats. Equal values may be shown once. Records with an inconclusive call do not appear. The source holds several records for some structures; these can differ, active in one and inactive in another. The source made the active and inactive calls. Unless noted, calls follow the shape of the dose curve; as a rule, active = well fitted curve in the direction sought with a large enough effect in the repeat runs; inconclusive = weak or mixed curves; inactive = no such curve, though single readings can be large; an effect the other way counts as inactive or inconclusive.

Experiment [1] in a line: qHTS assay for small molecules that induce genotoxicity in human embryonic kidney cells expressing luciferase-tagged ATAD5 (AID 651632). Also: nearly all actives have a fitted effect of over 15% in size. Particulars: HEK293T ATAD5-luciferase induction, 16 h; series mostly up to 83.3 µM. The method in brief:
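Quantitative HTS in HEK293T expressing luciferase-tagged ATAD5, whose levels rise upon DNA damage. Exposure ran 16 hr at 37C and 5% CO2, with luminescence read 30 min after Amplite addition at room temperature.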
A general note: In qHTS, concentration-response curves come from the screen itself.

Experiment [2] in a line: qHTS assay for small molecule agonists of the p53 signaling pathway - cell viability (AID 651633; calls by dose curve; also: nearly all actives have a fitted effect of over 30% in size). Conditions: p53RE-bla HCT-116 viability, ATP luminescence, 16 h; series mostly up to 83.3 µM. The method in brief: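 p53RE-bla cells were treated with compound for 16 hours at 37 C. Cytotoxicity was then measured as CellTiter-Glo luminescence after 30 min at room temperature.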

Experiment [3] is described as follows: qHTS assay for small molecules that induce genotoxicity in human embryonic kidney cells expressing luciferase-tagged ATAD5 - cell viability (AID 651634; calls by dose curve; also: nearly all actives have a fitted effect of over 25% in size). Particulars: HEK293T ATAD5-luc cells viability, CellTiter-Fluor, 15.5 h; series mostly up to 83.3 µM. In a few lines:
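After 15.5 hr incubation with compound at 37C, 5% CO2, HEK293T ATAD5-luciferase cells received CellTiter-Fluor reagent; fluorescence intensity was quantified following 30 min at 37C.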

A short description of experiment [4]: qHTS assay for small molecule disruptors of the mitochondrial membrane potential - cell viability (AID 720634; calls by dose curve; also: nearly all actives have a fitted effect of over 20% in size; also: potency is read from the fitted curve at half-maximal effect). Conditions: HepG2 viability, ATP luminescence (CellTiter-Glo), 1 h; series mostly up to 83.2 µM. In a few lines: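 ATP-based luminescent viability readout (CellTiter-Glo, 30 min, room temperature) in HepG2 cells multiplexed with the m-MPI membrane potential dye; compound exposure lasted 1 hr at 37 C.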

The nature of experiment [5]: qHTS assay to test for compound auto fluorescence at 535 nm (green) in HepG2 cells (AID 720675). Conditions: green autofluorescence 485/535 nm, 1 h; series mostly up to 91.3 µM.
Experiment [6] is described as follows: qHTS assay to test for compound auto fluorescence at 460 nm (blue) in HEK293 cells (AID 720678). Particulars: blue autofluorescence 405/460 nm; series mostly up to 91.3 µM. In a few lines: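 Cells were seeded and left to adhere for 4-5 hr at 37C. Compounds were then pin-transferred. After an overnight incubation at 37C under 5% CO2, intrinsic fluorescence at 405/460 nm was measured and referenced to triamterene.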

Experiment [7] can be described thus: qHTS assay to test for compound auto fluorescence at 590 nm (red) in HEK293 cells (AID 720679). Particulars: red autofluorescence 540/590 nm; series mostly up to 91.3 µM. The method in brief:
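Each well held 2,000 HEK293 cells in medium containing 10% dialyzed FBS. Following 4-5 hr attachment at 37C, 23 nL test compound or DMSO was added; plates sat overnight, and red fluorescence (540/590nm) was recorded.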

Experiment [8] can be described thus: qHTS assay to test for compound auto fluorescence at 535 nm (green) in HEK293 cells (AID 720680). Conditions: green autofluorescence 485/535 nm; series mostly up to 91.3 µM.
The nature of experiment [9]: qHTS assay to test for compound auto fluorescence at 460 nm (blue) in HEK293 cell free culture (AID 720681). Conditions: cell-free medium, autofluorescence 405/460 nm (blue); series mostly up to 91.3 µM. In a few lines: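 Compounds were added to cell-free DMEM with 10% FBS and fluorescence read directly. The blue channel used 405 nm excitation and 460 nm emission, with triamterene as the reference fluorophore.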

A short description of experiment [10]: qHTS assay to test for compound auto fluorescence at 535 nm (green) in HEK293 cell free culture (AID 720682). Conditions: cell-free medium, green autofluorescence 485/535 nm, stronger effect = higher value; series mostly up to 91.3 µM. The method in brief:
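DMEM + 10% FBS, cell-free; cpd or DMSO pinned in; Ex485/Em535 read; output as fluorescein-equivalent signal.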

Experiment [11] in a line: qHTS assay to test for compound auto fluorescence at 590 nm (red) in HepG2 cell free culture (AID 720684). Conditions: cell-free medium autofluorescence, red 540/590 nm; series mostly up to 91.3 µM. The method in brief:
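Auto fluorescence equivalency versus Rose Bengal sodium, red channel Ex/Em 540/590 nm; compounds in cell-free MEM/10% FBS; DMSO vehicle control.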

A short description of experiment [12]: qHTS assay to test for compound auto fluorescence at 460 nm (blue) in HepG2 cell free culture (AID 720685). Particulars: Cell-free culture medium, blue autofluorescence 405/460 nm; series mostly up to 91.3 µM. The method in brief: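 Cell-free plates of MEM plus 10% FBS received 23 nL compound or DMSO vehicle; blue-channel (405/460 nm) intensity scored against triamterene as reference fluorophore.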

Experiment [13] is described as follows: qHTS assay to test for compound auto fluorescence at 535 nm (green) in HepG2 cell free culture (AID 720686). Particulars: Cell-free medium, green autofluorescence 485/535 nm; series mostly up to 91.3 µM.
Experiment [14] can be described thus: qHTS assay to test for compound auto fluorescence at 460 nm (blue) in HepG2 cells (AID 720687). Particulars: autofluorescence 405/460 nm, 1 h; series mostly up to 91.3 µM. In a few lines: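 HepG2 cells in MEM with 10% FBS, attached overnight at 37 C, were exposed to compound or DMSO for 1 hr at 37 C, 5% CO2. Blue fluorescence was read at 405/460 nm, with triamterene as reference fluorophore.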

Experiment [15] has as its target Glucocorticoid receptor (Homo sapiens) (UniProt P04150). The experiment can be described thus: qHTS assay to identify small molecule agonists of the glucocorticoid receptor (GR) signaling pathway (AID 720691; active = well fitted activation curve with a large enough effect in the signal ratio in the repeat runs, not every such curve was filed as active; the % refers to the signal ratio). Conditions: GR-bla HeLa, beta-lactamase reporter ratio, 18 h; series mostly up to 62.4 µM. In a few lines:
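Cells: GR-bla HeLa, endogenous GR with stably integrated GRE-beta-lactamase reporter. Treatment 18 h, 37 C, compounds delivered in DMSO. Detection via LiveBLAzer B/G FRET substrate, 2 h RT, fluorescence intensity.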

Experiment [16] can be described thus: qHTS assay for small molecule disruptors of the mitochondrial membrane potential (AID 720635). Also: potency is read from the fitted curve at half-maximal effect. Particulars: HepG2 mitochondrial membrane potential, Mito-MPS dye ratio; series mostly up to 83.2 µM. The method in brief: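 HepG2 cells exposed to compound 1 hr at 37C, then Mito-MPS dye 30 min. Ratio read of aggregate (540/590 nm) versus monomer (490/535 nm) fluorescence.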

Experiment [17] is described as follows: qHTS assay to test for compound auto fluorescence at 590 nm (red) in HepG2 cells (AID 720674). Conditions: HepG2 autofluorescence, red 540/590 nm, 1 h; series mostly up to 91.3 µM. The method in brief: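 HepG2 cells, 2,000 per well in MEM with 10% FBS, attached overnight at 37 C, then got 23 nL compound or DMSO. After 1 hr at 37 C, 5% CO2, red fluorescence was read at 540/590 nm against Rose Bengal sodium as reference.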

Experiment [18] is described as follows: qHTS assay to test for compound auto fluorescence at 590 nm (red) in HEK293 cell free culture (AID 720683). Conditions: cell-free medium autofluorescence, Ex540/Em590 red; series mostly up to 91.3 µM. In a few lines: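 Cell-free wells of DMEM with 10% FBS received compound, and intrinsic fluorescence was read at excitation/emission 540/590 nm. Values expressed as equivalence to Rose Bengal sodium.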

The target of experiment [19] is Glucocorticoid receptor (Homo sapiens) (UniProt P04150). The experiment in a line: qHTS assay to identify small molecule antagonists of the glucocorticoid receptor (GR) signaling pathway (AID 720692; active = well fitted inhibition curve with a large enough effect in the signal ratio in the repeat runs, not every such curve was filed as active; the % refers to the signal ratio; also: potency is read from the fitted curve at half-maximal effect). Particulars: GR-bla HeLa, beta-lactamase FRET ratio, dexamethasone-stimulated, 18 h; series mostly up to 58.5 µM. The method in brief:
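Quantitative HTS in antagonist format: HeLa cells expressing endogenous GR and a stably integrated GRE-bla reporter, stimulated with 5 nM dexamethasone (final) alongside test compounds for 18 h.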

A short description of experiment [20]: qHTS assay for small molecule agonists of the p53 signaling pathway (AID 651631; calls by dose curve; also: nearly all actives have a fitted effect of over 15% in size). Particulars: HCT-116 p53RE-bla reporter, beta-lactamase FRET ratio, 16 h; series mostly up to 73.3 µM. The method in brief: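 Testing took place in human colorectal HCT-116 cells with stable p53RE-driven beta-lactamase. After 16 h of compound exposure at 37 °C, a FRET substrate was added and fluorescence recorded 2 h later.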

Chain of Glucocorticoid receptor (Homo sapiens) (P04150 whole entry, looked up): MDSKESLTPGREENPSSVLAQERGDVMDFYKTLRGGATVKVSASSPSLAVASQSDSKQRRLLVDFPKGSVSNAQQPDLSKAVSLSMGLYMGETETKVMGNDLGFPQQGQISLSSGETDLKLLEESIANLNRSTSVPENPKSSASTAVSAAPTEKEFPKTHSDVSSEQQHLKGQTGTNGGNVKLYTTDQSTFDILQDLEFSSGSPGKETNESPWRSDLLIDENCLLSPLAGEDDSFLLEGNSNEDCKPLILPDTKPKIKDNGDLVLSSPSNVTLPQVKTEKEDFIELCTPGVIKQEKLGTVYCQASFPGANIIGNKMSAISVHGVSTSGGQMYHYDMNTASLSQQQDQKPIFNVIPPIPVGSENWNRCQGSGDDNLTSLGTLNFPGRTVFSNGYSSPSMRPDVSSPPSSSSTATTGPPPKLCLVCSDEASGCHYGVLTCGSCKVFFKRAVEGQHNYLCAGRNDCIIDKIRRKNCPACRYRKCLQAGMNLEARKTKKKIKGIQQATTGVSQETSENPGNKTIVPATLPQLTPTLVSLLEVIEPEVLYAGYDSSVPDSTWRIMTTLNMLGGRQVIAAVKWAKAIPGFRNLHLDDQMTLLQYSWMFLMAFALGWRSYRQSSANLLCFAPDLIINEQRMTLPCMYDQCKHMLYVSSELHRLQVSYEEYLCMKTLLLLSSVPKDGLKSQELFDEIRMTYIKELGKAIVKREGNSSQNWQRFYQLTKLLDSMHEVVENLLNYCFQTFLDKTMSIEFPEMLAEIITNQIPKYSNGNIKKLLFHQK

For `CCc1cccc(CC)c1N(COC)C(=O)CCl`, the Potency entry in experiment [1], in [2], in [3], in experiment [4] and in experiment [15] was “inactive” in each case. For the same molecule, the outcome in experiment [5], in [6], in [7], in [8], in experiment [9] and in experiment [10] was inactive. Moreover, the call in [11], in [12], in experiment [13] and in experiment [14] was inactive.
`C=C(C)C(=O)OCC1CO1` (stereo not given): the Potency result in experiment [1], in experiment [2], in experiment [3], in experiment [4], in experiment [16] and in experiment [15] was “inactive” in each case. Also, in experiment [19], the Potency entry was “inactive”. Moreover, the result in experiment [17], in experiment [5], in [6], in experiment [7], in experiment [8] and in experiment [9] was inactive. Also, the molecule was called inactive in experiment [10], in experiment [18], in experiment [11], in experiment [12], in [13] and in [14].
On to `CCOc1cc(Oc2ccc(C(F)(F)F)cc2Cl)ccc1[N+](=O)[O-]`, for which the Potency result in experiment [1], in [2], in experiment [3], in experiment [15] and in experiment [19] was “inactive” in each case. In addition, the Potency in experiment [4] is 19.5 µM (active); in experiment [16] it was 17.4 µM (active) and 24.3 µM (active). For the same molecule, the outcome in [5], in experiment [6], in experiment [7], in experiment [8], in experiment [9] and in experiment [10] was inactive. Moreover, the result in experiment [18], in experiment [11], in experiment [12] and in experiment [14] was inactive.
For `CC(O)CCO` (stereo not given), the Potency result in experiment [20], in experiment [2] and in experiment [3] was “inactive” in each case. Besides, the outcome in experiment [17], in experiment [5], in [6], in experiment [7], in experiment [8] and in [9] was inactive. The call in experiment [10], in experiment [18], in [11], in experiment [12], in experiment [13] and in experiment [14] was inactive.
Consider `C#CCOS(=O)OC1CCCCC1Oc1ccc(C(C)(C)C)cc1` (stereo not given), for which the Potency result in experiment [1], in experiment [2], in [3] and in experiment [15] was “inactive” throughout. In addition, the Potency result in [4] is “inactive and 3.86 µM (active)”; in experiment [16], 15.4 µM (active) and 24.3 µM (active); in [19], 43.7 µM (active). For the same molecule, the molecule was called inactive in experiment [5], in [6], in experiment [7], in experiment [8], in [9] and in experiment [10]. Also, the result in experiment [18], in experiment [11], in experiment [12] and in experiment [14] was inactive.
Regarding `COC(=O)c1sccc1S(=O)(=O)NC(=O)Nc1nc(C)nc(OC)n1`, the Potency entry in [1], in experiment [2], in [3], in [4], in experiment [16] and in experiment [15] was “inactive” in each case. In addition, in experiment [19], the Potency result was “inactive”. In addition, the result in [17], in experiment [5], in experiment [6], in [7], in experiment [8] and in experiment [9] was inactive. The molecule was classed as inactive in [10], in experiment [18], in [11], in experiment [12], in experiment [13] and in [14].
As to `O=P(O)(O)CCCl`, the Potency entry in experiment [1], in experiment [2], in experiment [3], in experiment [4] and in experiment [16] was “inactive” in each case. Besides, the result in experiment [17], in experiment [6], in experiment [7], in experiment [8], in [9] and in [10] was inactive. Also, the outcome in experiment [18], in experiment [11], in [12], in experiment [13] and in [14] was inactive.
As for `O=[N+]([O-])c1c(Cl)c(Cl)c(Cl)c(Cl)c1Cl`, the Potency entry in [1], in [2], in experiment [3], in [4] and in experiment [15] was “inactive” throughout. Moreover, the outcome in [17], in experiment [6], in experiment [7], in [8], in [9] and in experiment [10] was inactive. The molecule was classed as inactive in experiment [18], in experiment [11], in [12], in experiment [13] and in experiment [14]. Besides, the Potency in [19] was 30.9 µM (active).
